From the supplement of paper PMC3334620
Over roughly 33,000 sequences, “E-score (-0.5 to 0.5)” has its median near -8e-05; the highest 2% begin near 0.23. The sample as a whole holds a higher share of the highest values than the screen did.

Target: T1, Nrg2 (UniProt P38082)
T1 sequence: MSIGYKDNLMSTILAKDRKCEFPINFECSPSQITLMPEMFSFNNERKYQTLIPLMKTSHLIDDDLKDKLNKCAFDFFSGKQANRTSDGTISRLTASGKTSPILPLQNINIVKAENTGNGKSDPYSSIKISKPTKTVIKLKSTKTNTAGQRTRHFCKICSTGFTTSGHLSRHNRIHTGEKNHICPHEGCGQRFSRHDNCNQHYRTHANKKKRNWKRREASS
Assay: PBM E-score (8-mer binding enrichment) (E-score (-0.5 to 0.5)); higher = stronger / more preferred TF binding
Conditions: protein concentration: 100 nM; construct: GST-full length
Procedure, shortened: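 Bound GST-tagged yeast transcription factors, applied at about 100-200 nM to double-stranded universal all-10-mer Agilent arrays, were detected with fluorescent anti-GST. Scans were normalised with masliner. A modified Wilcoxon-Mann-Whitney statistic, the E-score, was assigned to each ungapped eight-base word pooled with its reverse complement by the Universal PBM Analysis Suite.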

Sequence | PBM E-score
ATAGAAGA | -0.158
CAGATGAA | 0.026
CTGGGGTC | 0.015
GAGGGCCC | 0.151
AAGCTACT | 0.0546
ATTCCACC | 0.0335
AAATATAT | 0.257
CCCGATCG | -0.026
GAGGGTCC | 0.282
CACAGGCA | 0.0159
AACGTAGG | -0.148
CTACCACC | -0.166
TGAATACA | 0.0782
ATCGATAC | 0.133
CCAAAAAA | 0.18
CCCAGCAA | 0.0725
AGCGCGAC | 0.12
CCAGACAG | -0.00394
CGTAATAG | -0.00104
CAGTACGA | 0.206
GCCTGACA | -0.173
AGACCAAT | -0.00568
GTCGGAAA | 0.234
GACCCTGC | 0.331
ACTATATA | 0.23

Sequence | PBM E-score
AAGGAAAG | -0.137
CTTGGAAA | 0.0285
CTCTATTA | -0.105
CCAGTTTC | 0.0541
AAATAATA | 0.203
AGCGATCA | -0.156
AACAATAG | -0.124
CATTTTCC | 0.0879
AACCTGTG | 0.0227
ATTGTTTC | 0.256
ATACCGAC | -0.243
AAACAGTG | 0.167
AGGGTCTA | 0.356
CGTCGGTC | 0.00408
ATTCCACA | 0.243
ATCTCAAC | 0.158
GGGAGAAC | -0.189
TATCGGAA | 0.0162
CATGTTGC | -0.0978
CGAGATTA | 0.252
AATCGCGC | 0.23
TACATACA | 0.199
GGATCGCC | 0.0218
AATCTCGC | 0.235
GGGTAGGA | -0.0916

Sequence | PBM E-score
TACCCTGA | 0.265
AGGGTCGG | 0.0394
CACCTGGG | -0.0933
CAGATTAC | -0.0348
CTGCACCA | -0.0673
GGCATAGA | 0.0809
GTATGACA | -0.0684
ACCGCAGA | -0.0429
CAACAAGG | 0.186
CCTCTTTC | -0.184
AATCATAT | 0.0761
TGAATCAA | 0.232
ATATACTA | 0.307
AAATTTCC | 0.113
CCGCCCGG | -0.003
CCGACGAC | 0.00776
CGAGCTCC | 0.12
CGAGCTAC | 0.124
CTATATAG | 0.00641
CCTCTCTA | -0.294
GCCGTCTA | -0.0529
AGCAGGGG | -0.182
CCCAACTC | 0.256
CACCCTTA | 0.147
AATTCGCG | 0.202

Sequence | PBM E-score
AAATTCGT | 0.235
CTGATGAA | 0.0121
ATTTACTG | 0.107
CATTAAAA | 0.252
AGTTAGGG | 0.0307
TATTAATA | 0.152
CAAGAGAA | 0.232
AATATAGC | 0.0275
GGGTCCAA | 0.322
AGATTGCG | 0.00885
CAAATGCG | 0.268
ACCGCGCC | 0.00956
ACTCGCGA | 0.273
AGATACTG | 0.242
TAATCGAA | 0.176
CACTGAGC | -0.0828
ATGAGTAA | 0.0697
ATACAATC | -0.0431
ACATGCTC | 0.00619
GTTGATGA | 0.0639
AGGGACCG | 0.231
CGATCTCC | -0.0956
CCGCTGCG | -0.14
CTTCGATC | -0.00647
AGGCTGAG | -0.0549

Sequence | PBM E-score
AAAAATGA | 0.0139
GCAAACCA | 0.0737
CCCTGAAA | 0.305
GGCGAGAA | 0.16
GTATGATA | 0.281
AAAAATAT | 0.101
ACATGGTA | -0.0687
ATAAACCC | 0.307
GTATATAC | 0.0119
GCAATAAA | 0.269
CAGCAAGC | -0.226
GGGCGCCA | 0.191
CTAATTGC | 0.0943
CGTTCACC | -0.11
GATCGAAA | 0.108
CTCTGACC | -0.127
ATGATCTA | 0.236
CTTAACAC | 0.0347
ACCGTTAC | -0.118
AATACTGC | 0.068
CAGATCAG | 0.194
CCGCGCCG | -0.0754
GGTGAGAA | -0.0568
CACGGCGA | 0.0616
ATTATCGA | -0.00721

Sequence | PBM E-score
GGAAACAA | 0.105
AAGATCCC | 0.132
GCCGAGGC | 0.177
GAGTAAGA | -0.0102
CAATCGCC | 0.00157
AACGCGAG | 0.092
CGAGATTC | 0.143
AAACAAAC | -0.0324
AGCTAGCT | 0.244
AAGGGTCG | 0.132
ACAAGGAC | -0.0546
GACAAAAA | 0.0692
AATAAATG | 0.158
ATTAAAAT | 0.174
CTTAAAAC | 0.0325
ATAGGGGG | -0.364
ATCTTGCA | 0.256
ATCAGTAA | 0.0691
AATGAAGA | 0.14
CATAGTCG | -0.0054
GAAGGCAC | 0.0779
GCCGGAAA | 0.104
AAATTGTC | 0.24
AACGGATT | 0.148
CACGCGAA | -0.135

Sequence | PBM E-score
TAACACTA | 0.248
AAGGGTCC | 0.439
ATTGTGCG | -0.0707
CAGTCACA | -0.0678
CCTGTATC | 0.233
CCCATACG | -0.0789
AGGGTCAA | 0.236
TAATATCA | 0.0975
TCAACACA | 0.235
TCAGAGCA | -0.0393
GAACTGTC | 0.0447
GCAACCTA | 0.0294
AATCGCCA | 0.0545
CCCACCCC | 0.177
CATCTAAC | -0.152
CAAATCTA | 0.101
ACCGATAC | -0.00076
ATAAAAGG | -0.128
AGGACCTA | 0.114
ACCTGCAG | -0.0488
AAACTCTG | 0.102
GCGAACAA | 0.322
